Common to all, as to test: NCI-60 one-dose screen, 48 h (100 = growth as untreated, 0 = no growth, -100 = all killed)
One test deals with NCI-H23 lung. The settings on record: 10 µM unless noted.
Another test concerns NCI-H226 lung. The settings on record: 10 µM unless noted.
Another test relates to NCI-H322M lung. As to conditions: 10 µM unless noted.
Another test has as its system HOP-62 NSCLC. As to conditions: 10 µM unless noted.
The next test deals with NCI-H460 lung. As to conditions: 10 µM unless noted.
The next test deals with HOP-92 NSCLC. As to conditions: 10 µM unless noted.
In a further test the test system is NCI-H522 lung. As to conditions: 10 µM unless noted.
A further test has as its system A549/ATCC NSCLC. The settings on record: 10 µM unless noted.
Another test deals with 786-0 renal. The settings on record: 10 µM unless noted.
The subject of another test is COLO 205 colon. As to conditions: 10 µM unless noted.
A further test has as its system DU-145 prostate. The settings on record: 10 µM unless noted.
A further test deals with K-562 leukemia. The settings on record: 10 µM unless noted.
Another test deals with MALME-3M melanoma. The settings on record: 10 µM unless noted.
A further test concerns MDA-MB-231 breast. As to conditions: 10 µM unless noted.
Another test concerns RXF 393 renal. The settings on record: 10 µM unless noted.
The next test concerns SF-268 CNS. The settings on record: 10 µM unless noted.
The test system of another test is SF-295 CNS. As to conditions: 10 µM unless noted.
The subject of a further test is SF-539 CNS. As to conditions: 10 µM unless noted.
The subject of a further test is UACC-257 melanoma. The settings on record: 10 µM.
In a further test the test system is M14 melanoma. As to conditions: 10 µM unless noted.

The panel holds about 83,000 compounds, 20% with a hit somewhere; the sample as a whole holds those more often.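 Treatment: one concentration, 48 hours, 96-well format. Scoring: percent growth, with anything below 10 considered active.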 A number with no mark means an inactive call. Activity calls are given as the source filed them.

In the case of `COc1ccc(S(=O)(=O)Nc2cc(/C=C\c3cc(OC)c(OC)c(OC)c3)cc(OC)c2OC)cc1OC`, the growth with NCI-H23 lung was 31.4%; with NCI-H226 lung, 66.6%; in the test with NCI-H322M lung it was 55.2%; with HOP-62 NSCLC it was 52.3%; in the test with NCI-H460 lung it was 11.4%; in the test on HOP-92 NSCLC, 43.3%. The growth is 37.4% in the test on NCI-H522 lung; 34% in the test with A549/ATCC NSCLC; 18% with 786-0 renal; -47.4% (active) in the test with COLO 205 colon; 13.9% in the test with DU-145 prostate; 15.8% with K-562 leukemia. In addition, the growth was 84.1% in the test with MALME-3M melanoma; 32.3% in the test with MDA-MB-231 breast; -8.93% (active) in the test with RXF 393 renal; 38.4% in the test on SF-268 CNS; 8.39% (active) in the test on SF-295 CNS; -18.6% (active) in the test with SF-539 CNS. For the same compound, the growth with UACC-257 melanoma is 72%; in the test on M14 melanoma, 2.52% (active).
Regarding `COc1cc(OC)c(C(=O)/C=C/c2ccc(C#N)cc2)c(OC)c1`, the growth in the test on NCI-H23 lung was 20.1%; in the test with NCI-H226 lung, 28.9%; in the test on NCI-H322M lung, 17.3%; in the test on HOP-62 NSCLC, 13.6%; in the test on NCI-H460 lung, -3.34% (active); in the test on HOP-92 NSCLC, 12.8%. The growth in the test on NCI-H522 lung was -5.25% (active); in the test with A549/ATCC NSCLC it was 7.11% (active); in the test with 786-0 renal it was 10.6%; in the test with COLO 205 colon it was 9.97% (active); in the test with DU-145 prostate, 18.3%; with K-562 leukemia, 9.68% (active). Further, the growth with MALME-3M melanoma is 44.2%; with MDA-MB-231 breast, 22.2%; with RXF 393 renal, 15.9%; in the test with SF-268 CNS, 21%; with SF-295 CNS, 8.32% (active); in the test with SF-539 CNS, 2.95% (active). In addition, the growth in the test with UACC-257 melanoma was 30.8%; in the test on M14 melanoma it was 1.79% (active).
Turning to `CCOC(=O)C1=C(CSC(=S)N(C2CCCCC2)C2CCCCC2)N(C)C(=O)NC1c1ccccc1` (stereo not given), the growth in the test on NCI-H23 lung is 76.5%; in the test with NCI-H226 lung, 58.8%; in the test on NCI-H322M lung it was 91.9%; in the test on HOP-62 NSCLC, 63.1%; in the test on NCI-H460 lung, 12.7%; in the test on HOP-92 NSCLC, 69%. Also, the growth in the test with NCI-H522 lung is 58.1%; with A549/ATCC NSCLC, 47.2%; in the test with 786-0 renal, 48.6%; in the test on COLO 205 colon, 60.6%; in the test on DU-145 prostate, 46.8%; in the test on K-562 leukemia, 35.2%. For the same compound, the growth in the test on MALME-3M melanoma is 71.8%; in the test with MDA-MB-231 breast it was 62.9%; with RXF 393 renal it was 43.6%; in the test with SF-268 CNS, 49%; in the test on SF-295 CNS, 39.9%; with SF-539 CNS it was 71.6%. The growth in the test on UACC-257 melanoma was 61.4%; with M14 melanoma, 56.9%.
Take `COc1ccc(-c2nc3sccn3c2-c2ccnc(NCCNS(=O)(=O)c3ccc(C(F)(F)F)cc3)n2)cc1`: the growth is 15.5% in the test with NCI-H23 lung; 4.55% (active) with NCI-H226 lung; 37.1% in the test with NCI-H322M lung; 46.1% with HOP-62 NSCLC; 15.4% in the test with NCI-H460 lung; 13.4% in the test with HOP-92 NSCLC. For the same compound, the growth was -1.01% (active) in the test on NCI-H522 lung; 18.9% in the test on A549/ATCC NSCLC; 18.4% in the test on 786-0 renal; 0.693% (active) with COLO 205 colon; 15.8% in the test on DU-145 prostate; 6.19% (active) with K-562 leukemia. Also, the growth in the test on MALME-3M melanoma was 8.25% (active); with MDA-MB-231 breast it was 16%; in the test on RXF 393 renal, 18.5%; in the test on SF-268 CNS, 0.178% (active); in the test on SF-295 CNS, -28.5% (active); in the test with SF-539 CNS, 0.637% (active). Besides, the growth in the test on UACC-257 melanoma is 13.3%; in the test with M14 melanoma, 10.1%.
For the compound `O=C(NCCCN1CCN(CCCNC(=O)C2CCCCC2)CC1)C1CCCCC1`, the growth in the test with NCI-H23 lung was 111%; in the test with NCI-H226 lung it was 105%; with NCI-H322M lung it was 91.9%; in the test with HOP-62 NSCLC, 94.7%; in the test with NCI-H460 lung, 101%; in the test on HOP-92 NSCLC, 70.5%. Moreover, the growth in the test on NCI-H522 lung is 95%; with A549/ATCC NSCLC, 101%; in the test with 786-0 renal it was 96.5%; in the test with COLO 205 colon, 104%; in the test on DU-145 prostate, 110%; with K-562 leukemia, 92.7%. Besides, the growth is 94% with MALME-3M melanoma; 108% in the test on MDA-MB-231 breast; 119% in the test with RXF 393 renal; 104% in the test with SF-268 CNS; 84.5% with SF-295 CNS; 96.7% with SF-539 CNS. For the same compound, the growth with UACC-257 melanoma was 97.1%; in the test on M14 melanoma, 98.6%.
With `CCNC(=O)C1CCCN1C(=O)C(CCCN=C(N)N)NC(=O)C(CC(C)C)NC(=O)C(CC(C)C)NC(=O)C(Cc1ccc(O)cc1)NC(=O)C(CO)NC(=O)C(Cc1c[nH]c2ccccc12)NC(=O)C(Cc1cnc[nH]1)NC(=O)C1CCC(=O)N1` (stereo not given), the growth with NCI-H23 lung was 87.8%; in the test on NCI-H226 lung, 111%; in the test with NCI-H322M lung, 119%; with HOP-62 NSCLC, 96.8%; in the test on NCI-H460 lung it was 107%; in the test on HOP-92 NSCLC it was 92%. Also, the growth in the test on NCI-H522 lung was 74.1%; in the test with A549/ATCC NSCLC, 81.6%; in the test on 786-0 renal, 104%; in the test on COLO 205 colon, 94.9%; in the test with DU-145 prostate, 135%; with K-562 leukemia, 73.5%. In addition, the growth is 122% in the test with MALME-3M melanoma; 112% in the test on MDA-MB-231 breast; 28.4% in the test with RXF 393 renal; 100% with SF-268 CNS; 122% in the test on SF-295 CNS; 96.1% in the test on SF-539 CNS. The growth in the test with UACC-257 melanoma is 83.8%; in the test on M14 melanoma, 102%.
On to `Nc1c(C(=O)Nc2c(Cl)cccc2Cl)sc2nc3c(cc12)CCCCC3`, for which the growth is 78.4% with NCI-H23 lung; 61.8% in the test with NCI-H226 lung; 85.4% in the test with NCI-H322M lung; 53.9% in the test with HOP-62 NSCLC; 54.9% in the test with NCI-H460 lung; 59.4% in the test with HOP-92 NSCLC. Also, the growth in the test on NCI-H522 lung is 40.1%; in the test with A549/ATCC NSCLC, 50.3%; in the test on 786-0 renal it was 59.8%; in the test with COLO 205 colon, 45.3%; in the test on DU-145 prostate, 70.4%; with K-562 leukemia, 24.1%. Moreover, the growth in the test on MALME-3M melanoma is 61.5%; with MDA-MB-231 breast, 63.4%; in the test with RXF 393 renal it was 3.29% (active); in the test on SF-268 CNS it was 60.5%; in the test on SF-295 CNS it was 54.4%; in the test on SF-539 CNS, 38.2%. Also, the values for the growth in the test with UACC-257 melanoma and in the test with M14 melanoma were 50.7% and 43.8%, respectively.
On to `O=C(CNc1c(Cl)cccc1Cl)Nc1ccc(-c2nc3ccccc3s2)cc1`, for which the growth in the test on NCI-H23 lung is 40.9%; in the test with NCI-H226 lung it was 54.4%; with NCI-H322M lung, 94.6%; in the test with HOP-62 NSCLC, 118%; in the test with NCI-H460 lung, 91.2%; in the test with HOP-92 NSCLC it was 94.2%. In addition, the growth is -93.4% (active) with NCI-H522 lung; 85.7% in the test with A549/ATCC NSCLC; 24.1% in the test on 786-0 renal; 87.7% with COLO 205 colon; 85.7% in the test on DU-145 prostate; 10.5% with K-562 leukemia. The growth with MALME-3M melanoma is -50% (active); in the test with MDA-MB-231 breast, 56.9%; in the test on RXF 393 renal, 86.6%; in the test on SF-268 CNS, 46.2%; with SF-295 CNS, 97.4%; in the test with SF-539 CNS it was 79.9%. Moreover, the growth in the test on UACC-257 melanoma is 96.5%; with M14 melanoma it was 55.7%.

For the origin of these results see PubChem BioAssay (NCI).
